A number with no mark means an inactive call. No rule for the calls is given here.
B1: d4r4_design_ppi_253_dldesign_0_cycle0_af2pred (protein)
chain: MEELREEARRRMREARERAGEAAATSPEAAREAAEEVRRIAEELRKRVDWQTGARAEAQAEQIVEALERAAKAMEA
B2: d4r4_design_ppi_338_dldesign_0_cycle1_af2pred (protein)
chain: SLNEEAKKEAEKLVEKAKKALKESPEAGEKAVKEMANKYHEYLELGVDKEVVERLRKEAKELKEEVKRKKKELEEEKLA
B3: d4r4_design_ppi_253_dldesign_0_cycle1_af2pred (protein)
chain: MEEKKEEARRIVREAREEARKAAAESPEAALKAAEKVKERRKELEEKVDFKTAESASARFEQIIEALKIAAKKLAA
B4: d4r4_design_ppi_356_dldesign_0_cycle1_af2pred (protein)
chain: DLEEKAKEGLKKMEEEGKKNPELGKKVKELLEKGKEDGLKGVVEAAKLLTKEAGEEIKPYAAAIVHYERLKK
B5: d4r4_design_ppi_269_dldesign_0_cycle0_af2pred (protein)
chain: SVEEAKKKNLKIAEEAIKLAEEVAKELEKNEKYKEKAEEFKKKAKELKELKKKGEEDALDATLAGVYGKRLKKKAEEEKKKLEEE
B6: d4r4_design_ppi_229_dldesign_0_cycle1_af2pred (protein)
chain: EKEEKKKEAKELAEEAKKLAEELAKAAEEDLEKAKELYKKAKEAAGKAIKLAKEAGDKETAKEASENNFKAHENYAEGKFK
B7: d4r4_design_ppi_269_dldesign_0_cycle1_af2pred (protein)
chain: DVEEAREKNLEIAKKAIEEARKVAKEAEKKPEYREKAKELRKEAEELEKLAEEGKKDPLMATLAGVQGRRLLEEARKLRKELEEE
B8: d4r4_design_ppi_299_dldesign_0_cycle0_af2pred (protein)
chain: KSELAKKAADETSKALSYIRAFAKYKPEKGKEIEDLLLDEEKMEEAAELAEKAAKEAETEEEKEIAKKAAEHIRKAKEYLEKLK
B9: d4r4_design_ppi_394_dldesign_0_cycle1_af2pred (protein)
chain: MEIQKENDAEAGLERAKHAKEVAKKALENKPKLSLEEVAEILKKAAERAEKAAKTEEGKKLAKELKEEAKKVEAELKKAQ
B10: d4r4_design_ppi_349_dldesign_0_cycle1_af2pred (protein)
chain: SEAAKYKAQYEATKKQLKETSAKLKEEKKNLSAETYKEYANKLQEARQKSTYYKAKGDYKNALAAMQEALDIAQQALAEAQKAK
B11: d4r4_design_ppi_265_dldesign_0_cycle1_af2pred (protein)
chain: SKEEEEAKKTKEEAEKRLKKALEEAKKLGEAEVDAVKQIVEAGKKAAAAAETPKEAAEALAKAAKTAESIIKTAKEAKKR
B12: d4r4_design_ppi_349_dldesign_0_cycle0_af2pred (protein)
chain: SEKEKLLEKYKETLEELRKVRKELAKEKKNLDKETFTKIANELQDARNESAYYKQQGDYKKALEAAEKALEIAKEGLKKAKEAA
B13: d4r4_design_ppi_344_dldesign_0_cycle1_af2pred (protein)
chain: DPLTLAQEGLTEARYNAKDPEKALAILTATVAAGTAALAALAADPATAPLAAAGLATLARYGAKVGAEILANAKEKEA
B14: d4r4_design_ppi_251_dldesign_0_cycle1_af2pred (protein)
chain: DSDEKAKELLEEAEKYLEEGEKLMEEGKYEEAVLLYRRAQVAALSAELSATTEELKEKAKELLKKAEEKLKEAEEALKKAEEEKK
B15: d4r4_design_ppi_373_dldesign_0_cycle0_af2pred (protein)
chain: AARAAAQKEAVALMAEAAEKAAEKAKKTSVAAEAFRAATKAAQAAASGEKWPEGEAAVEKLKKLDPEAGKIIAEAAAKAKAIMA
B16: d4r4_design_ppi_373_dldesign_0_cycle1_af2pred (protein)
chain: SEKEARIKEAVALMDKAAEEAAEKAKTTELANKAFRAATTAAKAAASGEDWPKGEAAVKELKKADPEAGKIIEEAAKQAAEIIA
B17: d4r4_design_ppi_257_dldesign_0_cycle1_af2pred (protein)
chain: AEAKAAREAEFKALVEKAEAAADAAMAKATTIEEKKAILDLFNEAARHAKRGAANPETAAADLAAAKAKLAEIEAKAKA
B18: d4r4_design_ppi_240_dldesign_0_cycle0_af2pred (protein)
chain: MKEKQEKARAEARAEHVKEAIEKYYKEAAKGDKKEALKKTAEFAKEAAKKAKYPLTKEIALALAEEYAKKAA
B19: d4r4_design_ppi_303_dldesign_0_cycle0_af2pred (protein)
chain: MAERAAIMEEARENAIKAYEYAVKLKKIDPELGKEYMKKIDKLMKEAVEAAKDAEKAKKKAEEIKKLAEEIEKIAKEK

The binders below were run against VTCN1, Q7Z7D3.
Sequence of VTCN1, Q7Z7D3 (Q7Z7D3 whole entry): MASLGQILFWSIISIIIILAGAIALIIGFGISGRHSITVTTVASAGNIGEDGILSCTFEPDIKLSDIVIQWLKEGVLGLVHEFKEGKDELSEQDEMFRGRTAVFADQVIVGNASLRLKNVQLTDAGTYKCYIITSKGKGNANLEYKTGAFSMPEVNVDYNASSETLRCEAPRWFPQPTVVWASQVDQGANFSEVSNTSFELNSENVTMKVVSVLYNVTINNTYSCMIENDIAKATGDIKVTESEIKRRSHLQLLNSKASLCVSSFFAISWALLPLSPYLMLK

Binder | binding in a display sort
B1 | not found
B2 | not found
B3 | not found
B4 | not found
B5 | not found
B6 | not found
B7 | not found
B8 | not found
B9 | not found
B10 | not found
B11 | not found
B12 | not found
B13 | not found
B14 | not found
B15 | not found
B16 | not found
B17 | not found
B18 | not found
B19 | not found

Source: PMC13494018
